# Test results taken from PubChem BioAssay AID624417 (National Center for Advancing Translational Sciences (NCATS), 2012).
# About 6,400 (1.6%) of roughly 410,000 compounds were called active. Roughly 20% stayed inconclusive and do not appear here. Shown is part of a subset that was picked to be rich in actives. A number with no mark means an inactive call. The call rests on the fitted dose curve; in most records, active means well fitted inhibition curve with a large enough effect; inconclusive means small, poorly fitted or top-dose-only effect; inactive means no such curve, though single readings can be large or run the other way.
# Molecular target: Glucagon-like peptide 1 receptor (Homo sapiens) (UniProt P43220)
# Assay: qHTS of GLP-1 Receptor Inverse Agonists (Inhibition Mode); further: nearly all actives have a fitted effect of over 55% in size
# Conditions: HEK293 GLP-1R CRE-luciferase, luminescence, 24 h, GLP-1R form is constitutively active; series mostly up to 38.3 µM; activity change, negative = inhibition: at the top concentration
# Source text: The overall goal of this project was to develop a novel assay for discovering small molecule ligands for class B1 G protein-coupled receptors (GPCRs). Very few agonists (or inverse agonists in inhibition mode) with generally weak activity for this entire group of physiologically important receptors are known to date. To establish proof-of-principle that this critical bottleneck can be overcome with a suitable screening approach, our studies focused on the class B1 receptor for glucagon-like peptide-1 (GLP-1R), a potential therapeutic target for diabetes and neurodegenerative disease. The assay was developed using a cell-based functional readout. Toward this goal, stably transfected HEK293 cell clones were established that co-express (i) a cAMP-responsive luciferase reporter gene, and (ii) constitutively active GLP-1R that upon ligand interaction inhibit (inverse agonists) the luciferase activity. In addition, two control cell lines were developed: (i) one that express only the cAMP-responsive reporter gene to enable initial exclusion of GLP-1R independent effects of candidate probes; and (ii) one with the reported gene cloned with another constitutively active orphan receptor GPR119 to enable exclusion of GLP-1R independent inhibitor effects of candidate inverse agonists. To that end, this assay was optimized for 1536-well format and screened against the MLSMR. […] NIH Molecular Libraries Probe Production Network [MLPCN] NIH Chemical Genomics Center [NCGC] Grant: NS064851 PI Name: Martin Beinborn, Tufts Medical Center
# Six ul of cell suspension (200 cells/uL in DMEM + 10% Nu serum + 1% pen-strep) is dispensed in a white solid 1536-well plate. The plates are incubated for 12 hours at 37 deg C at 5% CO2 followed by addition of 23 nL compounds. After 24 hr incubation at 37 deg C and 5% CO2, 3 uL of luciferase assay detection reagent is added. A luminescence read is obtained on the PerkinElmer Viewlux after 12 min incubation at room temperature.
# On the % scale 0 is the no-effect control and ±100 the full control effect; potency means the concentration at half of the fitted maximal effect.
# Chain of Glucagon-like peptide 1 receptor (Homo sapiens) (P43220 whole entry, looked up): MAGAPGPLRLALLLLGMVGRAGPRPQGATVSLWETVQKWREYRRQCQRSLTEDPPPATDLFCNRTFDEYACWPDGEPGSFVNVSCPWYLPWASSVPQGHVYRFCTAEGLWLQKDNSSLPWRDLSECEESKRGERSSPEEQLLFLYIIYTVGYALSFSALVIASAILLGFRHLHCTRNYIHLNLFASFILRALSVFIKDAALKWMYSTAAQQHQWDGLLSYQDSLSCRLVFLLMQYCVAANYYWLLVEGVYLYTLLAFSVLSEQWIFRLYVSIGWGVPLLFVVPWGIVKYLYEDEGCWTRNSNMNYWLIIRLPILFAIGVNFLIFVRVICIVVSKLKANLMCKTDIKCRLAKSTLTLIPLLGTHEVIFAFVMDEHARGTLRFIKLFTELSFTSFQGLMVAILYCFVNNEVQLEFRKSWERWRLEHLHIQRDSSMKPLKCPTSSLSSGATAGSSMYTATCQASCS
SMILES,Potency,"activity change, negative = inhibition [%]"
O=C(CN1CCCCCC1)Nc1ccc(Cl)cc1F,–,-19.6
Nc1nc2cc(Cl)ccc2n1N,–,-52.9
Cc1nc(Nc2ccc3c(c2)OCCO3)c2nnn(Cc3ccccc3Cl)c2n1,3.55 µM (active),–
CCOC(=O)C1CCc2nc3ccccc3c(=O)n21 (configuration not stated),–,1.08
O=S(=O)(CCc1nc2ccccc2o1)c1ccc(Cl)cc1,–,-14.7
Cc1nc(N2CCN(c3ccccn3)CC2)c2c(C)c(C(=O)Nc3ccc(F)cc3)sc2n1,–,17.5
Cc1c(C(=O)Nc2ccccn2)oc2ccc(Br)cc12,–,7.51
CCOC(=O)N1CCN(C(c2ccnc3ccccc23)c2nnnn2-c2c(C)cccc2C)CC1 (configuration not stated),–,-20.8
CC1Cc2ccccc2N1S(=O)(=O)c1cccc(C(=O)NCC(c2ccco2)N2CCCC2)c1 (configuration not stated),10 µM (active),–
N#C/C(=C(/O)COC(=O)COc1ccc(Cl)cc1)c1nc2ccccc2[nH]1,10 µM (active),–
O=C(NC1CCCC1)C1CCN(C(=O)Nc2cccc(Cl)c2)CC1,–,-7.43
COc1ccc(C(=O)O)cc1S(=O)(=O)NC1CCN(Cc2ccccc2)CC1,–,7.59
CCOC(=O)CSc1nccc(N(C)C)c1C#N,–,4.71
CCc1nc2c(OCCc3cccc(OC)c3)cccn2c1N(C)C(=O)c1ccc(C)cc1,–,-18.3
CC(C)c1c(C(=O)N/N=C/c2ccccc2C(=O)O)nnn1-c1nonc1N,–,-9.57
Cc1ccc2c(c1)C1CN(C)CCC1N2S(=O)(=O)c1ccc(Oc2ccc([N+](=O)[O-])cc2)cc1 (configuration not stated),11.2 µM (active),–
CN(C)CCCn1c(SCCN2C(=O)c3ccccc3C2=O)nc2ccccc2c1=O,–,0.122
Cc1csc(NC(=O)c2ccc(C)s2)n1,–,-28.5
CCc1nc2ccc(C(=O)N3CCN(S(=O)(=O)CC)CC3)cn2c1N(C=O)CCC(C)C,–,22
COc1ccc(NC(=O)CN(C)C(=O)/C=C/c2cn(Cc3ccccc3)nc2-c2cccnc2)cc1,–,-10.7
CN(Cc1ccccc1)C(=O)[C@@H]1CCCN1C(=O)[C@@H]1CCCN1C(=O)c1c(F)cccc1F,–,11.3
N#CCSc1ccccc1NC(=O)CN1C(=O)NC(CCc2ccccc2)C1=O (configuration not stated),–,4.84
CC1(C(=O)NS(=O)(=O)c2cccc(F)c2)CCN1C(=O)c1cccc2ccccc12 (configuration not stated),–,25.7
C[C@@H]1C(c2ccc(F)cc2)=NN(c2ccc(Br)cc2)[C@H]1C(=O)N1CCOC1=O,10 µM (active),–
Cc1nc2ccccn2c(=O)c1NC(=O)c1ccc(Br)o1,–,14.8
CCCCNC(=O)C[C@@H]1C[C@@]2(C(=O)OCC)CCC=C2N(Cc2ccco2)C1=O,–,4.25

SMILES,Potency,"activity change, negative = inhibition [%]"
CN1CCN(c2ccncc2S(=O)(=O)N2CCCC2)CC1,–,14
CC1(C(=O)NS(=O)(=O)c2cccc(OC(F)F)c2)CCN1C(=O)COc1ccc(Cl)cc1 (configuration not stated),–,-17.8
Cc1cccc(N2CCN(C(=O)c3cccc(N4C(=O)C5C6C=CC(C6)C5C4=O)c3)CC2)c1C (configuration not stated),–,1.97
CCCN(CC(=O)Nc1ccccc1C)C(=O)c1ccc(OCC(=O)N2CCOCC2)c(OCC)c1,–,7.89
O[C@H]1CN(Cc2cccs2)[C@@H](c2ccc(Cl)cc2)C[C@@H]1n1cc(C2CC2)nn1,–,1.31
CC(=O)N1C[C@@H](CO)[C@@H](N(C)C(=O)c2ccco2)C[C@H]1c1ccccc1,–,17.5
CCN(CC)CCNC(=O)c1ccc(NC(=O)c2c(F)cccc2Cl)cc1,–,-15.9
COC(=O)C[C@@H]1C=C[C@@H](NC(=O)c2cccnc2)[C@@H](CO)O1,–,-5.33
c1ccc(-c2ccc(OCCN3CCOCC3)cc2)cc1,–,-16.9
CCCS(=O)(=O)NC(=O)C1(C)CCCN(C(=O)c2cc(C)on2)C1 (configuration not stated),–,8.84
CC(C)C1Cc2[nH][nH]c(=O)c2C(c2ccc(Cl)cc2)O1 (configuration not stated),–,-18.5
Cc1ccc(NC(=O)Cn2cnc3nc4c(cc3c2=O)CCCC4)cc1Cl,–,2.73
COc1cccc(/C=C2\SC(=S)N(CCCC(=O)N3CCOCC3)C2=O)c1,–,-18.9
COc1cccc(-c2cccc(NC(=O)C3CCN(C4CCC4)CC3)c2)c1,–,-12.5
CC(=O)c1ccc(Nc2nc(C(N)c3ccccc3)cs2)cc1 (configuration not stated),–,20
Cc1ccc(-c2cn3cc([N+](=O)[O-])ccc3n2)cc1,4.47 µM (active),–
O=C(c1ccc(-c2ccccc2)cc1)C1CCCN(C(=O)c2cncs2)C1 (configuration not stated),–,-53
COc1ccccc1OCC(O)CN1CCOCC1 (configuration not stated),–,4.18
CN(C)C(CNC(=O)c1cccc(C#N)c1)c1ccco1 (configuration not stated),–,-28.8
CCc1nc2c(=O)[nH]cnc2o1,–,3.74
Cc1nccn1-c1ccc(NC(=O)[C@H]2O[C@@H](n3cnc4c(N)ncnc43)[C@H](O)[C@@H]2O)cc1,–,32.2
CN(C)C1CN(Cc2cn(Cc3ccccc3)nn2)S(=O)(=O)C1 (configuration not stated),–,8.92
c1ccc(CCc2nc(-c3ccncc3)no2)cc1,–,2.26
COCCNC(=S)N(Cc1cccnc1)Cc1ccc(OC)c(OC)c1,–,14.6
COc1ccc(NS(=O)(=O)c2cccc(C(=O)NCCc3ccc(S(N)(=O)=O)cc3)c2)cc1,–,8.26
COc1cc(CNc2ncnc3c2ncn3[C@H]2CN(Cc3cccs3)C[C@@H](CO)O2)cc(OC)c1OC,–,12.8

SMILES,Potency,"activity change, negative = inhibition [%]"
Clc1ccc(-c2cc(-c3ccccn3)on2)c(Cl)c1,5.62 µM (active),–
Cc1ccc(S(=O)(=O)N2CCN(c3ccccc3)CC2)cc1C,–,-2.13
Cc1cccc(N2CCN(Cc3nc(C4CC4)no3)CC2)n1,–,-5.11
Cc1cccc([C@@H]2[C@@H]3C(=O)N(Cc4ccccc4)C(=O)[C@@H]3[C@]3(Cc4ccc(Cl)cc4)C(=O)N(c4cccc(Cl)c4)C(=O)N23)c1,–,-13.2
COc1ccc(C2OC(CCc3ccccc3)Cc3[nH]c(=S)[nH]c(=O)c32)cc1 (configuration not stated),10 µM (active),–
CCc1cc(-c2nnn(CCC3COCCO3)c2CC)ccc1-c1cn(Cc2ccc3ccccc3c2)nn1 (configuration not stated),–,-0.29
Cc1ccc(CN(N=Nc2nonc2N)c2nonc2N)c(C)c1,2.82 µM (active),–
CCCCn1c(CCCNC(=O)CC)nc2ccccc21,–,8.25
COC(=O)CNC(=O)c1cc(-c2ccncc2)nc2ccccc12,–,6.15
O=C1C[C@@H]2c3c(cccc3CN1Cc1ccccc1)C[C@@H](O)[C@H]2O,–,26.3
Cc1ccc(CNC(=O)CSc2c3c(nc4cc(Cl)ccc24)CCCC3)cc1,–,-7.55
CCOC(=O)N(C)c1c(CC)nc2c(OCc3ccccc3C(=O)OC)cccn12,–,13.9
CN1OC[C@@H]2CN(C(=O)c3cccc4ccccc34)[C@H](c3ccc(N4CCCCC4)cc3)C[C@@H]21,–,3.98
CS(=O)(=O)N1CCCCC1c1cc(C(=O)NCc2ccccc2)no1 (configuration not stated),–,20.8
CCN(CC)C(=O)C1CCCN(Cc2cccc(Cl)c2)C1 (configuration not stated),–,10.3
Cc1ccc(CCNC(=O)C2CCN(c3nnc(-n4cccc4CNc4ccc(C)cc4)s3)CC2)cc1,4.47 µM (active),–
O=C1[C@H]2[C@@H](c3ccc(C(F)(F)F)cc3)N[C@]3(CCCN(Cc4ccc(Cl)cc4)C3=O)[C@H]2C(=O)N1Cc1ccccc1,4.47 µM (active),–
C[C@H](CO)N1C[C@H](C)[C@@H](CN(C)C(=O)c2cnccn2)Oc2ncc(Br)cc2C1=O,–,4.24
O=C(NCC(O)c1nc2ccccc2[nH]1)c1ccc(Br)cc1 (configuration not stated),–,16.8
COc1cccc2sc(N(CCCN(C)C)C(=O)C(c3ccccc3)c3ccccc3)nc12,5.62 µM (active),–
Cc1ccc(-n2cc3ccc([N+](=O)[O-])cc3n2)cc1,–,-54
CC(=O)c1cccc(-c2cnc3c(NC=O)cc(-c4ccc(N5CCN(C)CC5)cc4)cn23)c1,–,0.896
COCCNC(=O)C1(C)CCCN(Cc2cccc(F)c2)C1 (configuration not stated),–,-17.9
Oc1ccc(/C=N/Nc2ccc(C(F)(F)F)cn2)cc1O,–,20.3
CC1(C)C(C=C(Cl)Cl)C1C(=O)N(Cc1ccc(Cl)cc1)C1CCS(=O)(=O)C1 (configuration not stated),8.91 µM (active),–
CCCc1c(-c2ccccc2F)ncn1Cc1ccccc1OC,–,-29.9

SMILES,Potency,"activity change, negative = inhibition [%]"
O=S1(=O)CC(N2CCN(c3ccccn3)CC2)CN1Cc1ccc(F)cc1 (configuration not stated),–,-6.64
CC(=O)NC(c1ccccc1)c1nc(-c2ccccc2C)cs1 (configuration not stated),–,19.8
CN(C)c1nc(Nc2ccc(Cl)c(Cl)c2)nc(N(C)C)n1,–,-36.4
C[C@H]1CN([C@@H](C)CO)C(=O)c2cc(C3=CCCCC3)cnc2O[C@@H]1CN(C)C(=O)Cc1ccccc1,–,-17.6
C[C@@H]1CN([C@@H](C)CO)C(=O)CCCn2cc(nn2)CO[C@H]1CN(C)S(=O)(=O)c1ccc(-n2cccn2)cc1,–,16.2
COc1ccc(C(O)C(O)(C(=O)OC(C)C)c2ccc(C)cc2)cc1 (configuration not stated),–,1.49
CCCNC(=O)c1cc(C2CCCCN2S(=O)(=O)c2cn(C)cn2)on1 (configuration not stated),–,14.7
Cc1ccc([C@@H]2CC(=O)[C@@H]3CN(S(=O)(=O)c4ccc(C)cc4)[C@H](c4ccccc4F)C[C@@H]3N2S(=O)(=O)c2ccc(Cl)cc2)cc1,–,-28
CCOc1ccc(NC(=O)CSc2c3c(nc4ccccc24)CCCC3)cc1,–,0.368
C=CC[C@@H](CC(=O)N[C@H](CO)Cc1ccccc1)C(=O)N[C@H](C)COC(=O)[C@@H](CC=C)Cc1ccc(F)cc1,–,-24.5
Cc1cccc(NS(=O)(=O)c2ccc(-c3cnc(C4CC4)o3)cc2)c1,0.891 µM (active),–
O=C(NC(=S)Nc1ccccc1N1CCCCC1)c1ccc(F)cc1,12.6 µM (active),–
c1ccc(C[C@H]2CNCCN2CCC23CC4CC(CC(C4)C2)C3)cc1,10 µM (active),–
CN(Cc1ccccc1F)c1cc2c(c3c1ccn3C)C1CCC2O1 (configuration not stated),–,-30.3
COc1ccc(N(CC(=O)Nc2ccc(F)c(F)c2)S(=O)(=O)c2c(C)[nH]c(=O)[nH]c2=O)cc1,–,6.71
C[C@H]1Cn2cnc(C(=O)N[C@@H](Cc3c[nH]c4ccccc34)C(=O)OC(C)(C)C)c2C(=O)N1,–,6.39
C=CCC[C@H](Cc1ccc(F)cc1)C(=O)OC[C@@H](NC(=O)[C@@H](CC=C)CC(=O)N[C@H](CO)Cc1ccccc1)C(C)(C)C,7.94 µM (active),–
Cc1ccccc1CNC(=O)c1ccc(NC(=O)N2CCCCc3ccccc32)cc1,–,2.26
Nc1nc2ncccn2c1-c1ccccc1,–,-1.5
CC1CCC2(CC1)N=C(c1ccccc1)C(=O)N2CC(=O)Nc1ccc(F)c(Cl)c1 (configuration not stated),10 µM (active),–
CCN(CC)CCNC(=O)c1sc2ncn(CC(=O)Nc3ccc(C)c(Cl)c3)c(=O)c2c1C,11.2 µM (active),–
CC(=O)Nc1ccc(C=CC(=O)c2ccc([N+](=O)[O-])cc2)cc1,–,-3.33
CC1(C(=O)NS(=O)(=O)c2ccccc2Cl)CCN1C(=O)c1cccc(F)c1 (configuration not stated),–,5.93
CCN1C(=O)[C@@H]2[C@@H](c3ccc(-c4ccc(OC)cc4)c(OC)c3)N3CCC[C@@]3(C(=O)OC)[C@@H]2C1=O,–,2.32
